# Measurements published in PubChem BioAssay (NCATS).
# Inconclusive results are not listed. Entries that show only a call come without a potency. The source made the active and inactive calls. Unless noted, the call rests on the fitted dose curve; in most records, active means well fitted curve in the direction sought with a large enough effect; inconclusive means small, poorly fitted or top-dose-only effect, or another doubt; inactive means no such curve, though single readings can be large; an effect the other way counts as inactive or inconclusive.
# What was measured:
# [1] = qHTS for Inhibitors of Plasmodium falciparum (CP250) proliferation (AID 504320); further: potency means the concentration at half of the fitted maximal effect
# Outline: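 Erythrocytes infected with P. falciparum line (0.3% parasitemia, 2.5% hematocrit final) incubated with compounds 72 h at 37 °C, 5% CO2; SYBR Green lysis buffer added, fluorescence read next day. Normalized to 0.29 uM artemisinin and DMSO.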
# [2] = target: Atrial natriuretic peptide receptor 1 (Homo sapiens) (UniProt P16066); test: Natriuretic polypeptide receptor (hNpr1) antagonism - Pilot CMLD screen (AID 1347052; calls by dose curve;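 further: HEK293 cells with hNpr1 stimulated by hNppA peptide at 0.1 nM; cGMP level read as GloSensor luciferase luminescence after agonist stimulation; series mostly up to about 9.2 µM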)
# Furin (Homo sapiens) = Furin (Homo sapiens) (UniProt P09958); test: Furin counterscreen qHTS for Zika virus inhibitors (AID 1347149); further: potency means the concentration at half of the fitted maximal effect; nearly all actives have a fitted effect of over 70% in size
# Outline: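 Fluorogenic cleavage of BOC-RVRR-AMC (2 microM final, Km ~15 µM) was monitored (ex 340, em 450 nm) at 37C after 15 min RT preincubation of 5 nM furin with compounds in HEPES pH 7.0 buffer with CaCl2 and Triton X-100. Percent inhibition was fitted to a 4-parameter Hill curve.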
# [3] = target: N-terminal Xaa-Pro-Lys N-methyltransferase 1 (Homo sapiens) (UniProt Q9BV86); test: qHTS Assay for Inhibitors of N-terminal methyltransferase 1 (NTMT1): LOPAC validation of the NTMT1 SAHH-coupled ThioGlo3 Assay (AID 1347143);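 further: SAH from peptide methylation measured as thiol fluorescence via SAHH coupling and ThioGlo3; nearly all actives have a fitted effect of over 70% in size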; further: potency means the concentration at half of the fitted maximal effect
# Outline: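 Inhibition of NTMT1 methylation of peptide SPKRIA is followed by converting SAH with SAHH and labelling the released thiol with ThioGlo3. Plates are read at 340/450nm before and 30 min after reagent addition, both at room temperature.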
# [4] = Confirmation and Secondary Assay for Modulators of Hemoglobin Beta Chain Splicing at IVS2 654 locus (AID 910);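 further: HeLa cells stably carrying EGFP split by mutant beta-globin IVS2-654 intron; per-well total GFP intensity by laser scanning cytometry after 2-day treatment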
# Outline: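 Readout: per-well total peak green fluorescence (488 nm ex, 500–520 nm em) from objects 5–250 µm, reflecting correct splicing of an EGFP-654 reporter. Compounds were applied for 2 days at 37 °C to overnight-plated HeLa EGFP-654 cells; controls were DMSO and 500 nM IVS2-654 PNA.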
# [5] = target: ATP-dependent DNA helicase Q1 (Homo sapiens) (UniProt P46063); test: qHTS Validation Assay for Inhibitors of RecQ-Like Dna Helicase 1 (RECQ1) (AID 2353)
# Outline: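 50 nM RECQ1T1 preincubated 15 min with compound in Tris pH 8.0 buffer with MgCl2, DTT, Tween-20 and 2.5 ug/ml poly(dI-dC); started with 200 nM TAMRA/BHQ-2 forked duplex and 2 mM ATP. Unwinding read as fluorescence (525/598 nm), two reads 2 h apart.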
# [6] = target: M-phase phosphoprotein 8 (Homo sapiens) (UniProt Q99549); test: qHTS Validation Assay for Inhibitors for MPP8 Chromodomain Interactions with Methylated Histone Tails (AID 488949);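 further: AlphaScreen signal from MPP8 chromodomain bound to biotinylated H3K9me3 peptide; top concentration of the series differs between compounds; nearly all actives have a fitted effect of over 55% in size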
# Outline: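 MPP8 (50 nM) was preincubated with biotinylated H3(1-18)K9me3 peptide (50 nM) in PBS pH 7.4, 0.01% Tween-20 for 30 min at room temperature, then with compounds for 30 min; binding was detected by AlphaScreen.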
# [7] = target: Methanococcus maripaludis chaperonin (MmCpn) (UniProt Q6LX38); test: High-Throughput Screening for Modulators of Cytosolic Chaperonin Activity: MmCpn Primary Screen (AID 488978);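 further: 50 nM MmCpn enzyme hydrolysing 30 µM ATP at 37 °C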
# Outline: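 MmCpn (50 nM final) was preincubated with compound 5 min at RT, then 30 uM ATP (final) was added and the reaction ran 10 min at 37C. ADP produced was detected by Transcreener HTRF (ex 320 nm; em 590/665 nm).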
# [8] = target: T1, Hexokinase-4 (Homo sapiens) + Glucokinase regulatory protein (Homo sapiens) (UniProt P35557+Q14397); test: qHTS assay for inhibitors of recombinant human GCK-GKRP interaction: Diaphorase-coupled assay (AID 743205)
# Outline: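 GST-GCK (10 nM) with FLAG-GKRP (10 nM), 5 mM glucose and 0.4 mM ATP in pH 7.6 Hepes; compounds preincubated 20 min with substrate. G6PDH/diaphorase coupling converts resazurin to resorufin, read kinetically (ex 525/em 590 nm) for 30 min.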
# [9] = target: T1, Hexokinase-4 (Homo sapiens) + Glucokinase regulatory protein (Homo sapiens); test: qHTS assay for inhibitors of recombinant human GCK-GKRP interaction: ADP-Glo assay (AID 743206)
# Outline: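 GST-GCK and FLAG-GKRP (15 nM each in the dispensed mix, with 2 uM S6P) react with 0.4 mM ATP and 5 mM glucose (final) in Hepes pH 7.6 for 60 min at room temperature. ADP is measured by ADP-Glo luminescence.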
# [10] = target: T1, Hexokinase-4 (Homo sapiens) + Glucokinase regulatory protein (Homo sapiens); test: qHTS assay for inhibitors of recombinant human GCK-GKRP interaction: HTRF assay (AID 743207)
# Outline: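 GST-GCK and FLAG-GKRP (5 nM each) were combined with 2 uM S6P in pH 7.1 Hepes/MgCl2/KCl/DTT buffer, then compound and anti-FLAG XL665/anti-GST K antibodies were added. After 60 min at room temperature, HTRF 665/615 nm emission was read.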
# [11] = test system: Zika virus NS2B-NS3 protease (unlinked); test: Optimization of GU AMC qHTS for Zika virus inhibitors: Unlinked NS2B-NS3 protease assay (AID 1347151); further: series mostly up to about 52 µM; nearly all actives have a fitted effect of over 80% in size
# Outline: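 Noncovalent complex of NS2B hydrophilic domain and NS3 protease domain, 25 nM final, in 10 mM Tris-HCl pH 8.0, 0.01% Tween 20. AMC fluorescence change over 15 min at room temperature was fitted to a 4-parameter Hill equation.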
# [12] = test system: Zika virus NS2B-NS3 protease (unlinked complex); test: Primary screen GU Rhodamine qHTS for Zika virus inhibitors: Unlinked NS2B-NS3 protease assay (AID 1347159); further: nearly all actives have a fitted effect of over 60% in size
# Outline: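 Percent inhibition derives from the 15-min fluorescence change (ex 480, em 540 nm), normalized to no-enzyme and no-inhibitor wells. Reactions contained 25 nM NS2B-NS3 complex and 1.5 microM substrate in 10 mM Tris-HCl pH 8.0.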
# [13] = test system: Zika virus NS2B-NS3 protease (linked construct); test: Primary screen NINDS Rhodamine qHTS for Zika virus inhibitors (AID 1347160); further: nearly all actives have a fitted effect of over 55% in size
# Outline: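 In 10 mM Tris-HCl pH 8.0 containing 0.01% Tween 20, linked NS2B-NS3 protease (25 nM final) is exposed to test compounds for 15 min. Cleavage of 1.5 microM Rhodamine110 substrate is tracked by fluorescence over 15 min.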
# [14] = target: Lysine-specific demethylase 5B (Homo sapiens) (UniProt Q9UGL1); test: Optimization screen for KDM5B Histone Demethylases FDH coupled qHTS against the LOPAC library (AID 1347166)
# Outline: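 KDM5BDeltaAP (200nM final) preincubated 10 min with compound, then 12.5uM H3K4Me3, 25uM a-ketoglutarate, ascorbate, Fe(II), NAD+ and FDH added; 50mM HEPES pH 7.5, 0.01% Tween-20. NADH fluorescence (340/450 nm) change over 30 min, room temperature.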
# [15] = qHTS for inhibitors of adenylyl cyclases using a fission yeast platform: a pilot screen against the NCATS LOPAC library (AID 1347410)
# Outline: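 S. pombe CHP2027 (AC9-GNAS-PDE4D2) carrying a PKA-repressed fbp1-GFP reporter was exposed to LOPAC compounds (final up to 57 µM) for 18 h at 30C in the dark, in EMM with histidine, lysine and uracil; GFP gain-of-signal read by laser scanning cytometry.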
# [16] = target: Single-stranded DNA cytosine deaminase (Homo sapiens) (UniProt Q9GZX7); test: Validation qHTS assay for inhibitors of Activation Induced Cytidine Deaminase (AID): AID signal (AID 1347429)
# Outline: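 Fluorescence at 540 nm excitation and 590 nm emission reports ssDNA cytosine deamination by AID, with UDG in the same well. Compound-treated reactions ran 4 hr at room temperature with DJC20/DJC23 substrate, followed by 30 min NaOH treatment.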
# Papain (Carica papaya) = Papain (Carica papaya) (UniProt P00784); test: Primary qHTS assay for inhibitors of the protease papain (AID 1645873);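 further: papain turnover of Z-FR-AMC read as the AMC fluorescence gain over 10 min; series mostly up to about 50 µM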
# [17] = target: Rap guanine nucleotide exchange factor 4 (Homo sapiens) (UniProt Q8WZA2); test: Confirmatory qHTS for antagonist of cAMP-regulated guanine nucleotide exchange factor 4 (EPAC2) (AID 1645885); further: potency means the concentration at half of the fitted maximal effect; nearly all actives have a fitted effect of over 25% in size
# [18] = target: Glutathione peroxidase 1 (Homo sapiens) (UniProt P07203); test: Primary qHTS Assay for Inhibitors of Recombinant Selenoprotein Glutathione Peroxidase 1 (GPX1) (AID 1845191); further: nearly all actives have a fitted effect of over 65% in size
# Outline: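 10 nM GPX1 + cpd, 30 min RT; start w/ 1 mM GSH, 0.5 mM cumene hydroperoxide, 0.5 mM NADPH, 100 nM GR, 0.01% BSA; buffer 50 mM Tris-HCl pH 7.5, 2 mM EDTA, 150 mM NaCl; Fl 340/450, 0 & 15 min.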
# [19] = target: Phospholipid hydroperoxide glutathione peroxidase GPX4 (Homo sapiens) (UniProt P36969); test: Primary qHTS Assay for Inhibitors of Recombinant Selenoprotein Glutathione Peroxidase 4 (GPX4) (AID 1845192); conditions: outcome: dose series up to 50 µM unless noted; further: series mostly up to about 50 µM; nearly all actives have a fitted effect of over 65% in size
# Outline: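 NADPH consumption, followed by fluorescence at 340/450 nm between 0 and 15 min, reports GPX4 activity via coupled glutathione reductase (100 nM). Enzyme 200 nM was pre-exposed to compound 30 min; 0.5 mM cumene hydroperoxide and 1 mM GSH served as substrates.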
# [20] = Primary fluorescence-based thiol-reactive (MSTI) qHTS assay for identification of artifact compounds. (AID 1845221);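 further: series mostly up to about 54 µM; thiol-reactive compounds lower the probe fluorescence signal; nearly all actives have a fitted effect of over 65% in size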
# Outline: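 qHTS titration of compound; 4 uM MSTI, PBS pH 7.4, 2% DMSO; 1 h RT, dark; fluorescence 525/598 nm; normalized to Acetyl-MSTI and MSTI; 4-parameter Hill fit.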
# [21] = Primary redox qHTS assay for identification of artifact compounds. (AID 1845223)
# Outline: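 Amplex Red (25 uM) and HRP (250 mU/mL) in HBSS, with compounds for 15 min, then 250 uM DTT for 30 min, room temperature, dark. Fluorescence 525/598 nm read; normalized to DMSO and 10 uM DA3003; Hill fit.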
# Glutathione peroxidase 1 (Homo sapiens), sequence (P07203 whole entry, looked up): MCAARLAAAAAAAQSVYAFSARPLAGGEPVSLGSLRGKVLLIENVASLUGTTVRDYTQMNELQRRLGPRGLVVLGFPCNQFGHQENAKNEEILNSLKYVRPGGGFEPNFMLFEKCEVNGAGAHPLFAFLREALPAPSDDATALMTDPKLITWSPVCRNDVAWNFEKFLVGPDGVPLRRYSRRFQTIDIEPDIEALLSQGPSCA
# Phospholipid hydroperoxide glutathione peroxidase GPX4 (Homo sapiens), sequence (P36969 whole entry, looked up): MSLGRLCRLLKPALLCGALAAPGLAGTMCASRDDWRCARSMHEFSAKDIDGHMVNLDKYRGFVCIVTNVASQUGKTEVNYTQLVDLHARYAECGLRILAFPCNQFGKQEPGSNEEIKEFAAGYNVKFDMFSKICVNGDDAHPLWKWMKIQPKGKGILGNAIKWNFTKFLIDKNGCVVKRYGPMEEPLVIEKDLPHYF
# T1 sequence (P35557 whole entry, looked up): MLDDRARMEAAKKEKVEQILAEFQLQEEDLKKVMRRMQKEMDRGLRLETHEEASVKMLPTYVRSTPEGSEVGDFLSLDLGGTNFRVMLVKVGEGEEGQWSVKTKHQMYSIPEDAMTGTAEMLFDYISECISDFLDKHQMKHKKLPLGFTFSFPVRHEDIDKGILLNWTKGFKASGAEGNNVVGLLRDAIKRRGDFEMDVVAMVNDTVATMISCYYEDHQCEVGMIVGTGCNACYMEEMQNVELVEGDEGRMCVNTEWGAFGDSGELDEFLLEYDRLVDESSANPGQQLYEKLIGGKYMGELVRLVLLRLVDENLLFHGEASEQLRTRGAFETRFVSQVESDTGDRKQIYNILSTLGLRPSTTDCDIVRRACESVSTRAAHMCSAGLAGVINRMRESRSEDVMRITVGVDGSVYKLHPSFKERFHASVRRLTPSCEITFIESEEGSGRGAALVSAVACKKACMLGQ
# T1 sequence (Q14397 whole entry, looked up): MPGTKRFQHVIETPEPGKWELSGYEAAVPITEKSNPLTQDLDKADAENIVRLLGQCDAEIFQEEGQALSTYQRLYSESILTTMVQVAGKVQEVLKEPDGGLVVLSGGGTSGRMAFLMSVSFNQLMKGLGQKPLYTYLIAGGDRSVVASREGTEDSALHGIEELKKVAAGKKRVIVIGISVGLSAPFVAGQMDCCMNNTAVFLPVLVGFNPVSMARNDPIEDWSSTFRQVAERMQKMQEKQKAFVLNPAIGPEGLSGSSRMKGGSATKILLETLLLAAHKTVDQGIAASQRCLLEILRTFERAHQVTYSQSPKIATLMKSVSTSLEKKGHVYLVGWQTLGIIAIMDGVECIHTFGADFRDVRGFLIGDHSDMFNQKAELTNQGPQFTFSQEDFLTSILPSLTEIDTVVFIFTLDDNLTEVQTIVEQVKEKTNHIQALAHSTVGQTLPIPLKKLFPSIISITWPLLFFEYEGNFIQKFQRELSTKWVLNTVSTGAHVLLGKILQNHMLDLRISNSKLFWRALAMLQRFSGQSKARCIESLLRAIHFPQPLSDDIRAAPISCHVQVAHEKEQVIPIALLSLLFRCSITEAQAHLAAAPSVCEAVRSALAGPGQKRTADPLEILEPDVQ
# Atrial natriuretic peptide receptor 1 (Homo sapiens), sequence (P16066 whole entry, looked up): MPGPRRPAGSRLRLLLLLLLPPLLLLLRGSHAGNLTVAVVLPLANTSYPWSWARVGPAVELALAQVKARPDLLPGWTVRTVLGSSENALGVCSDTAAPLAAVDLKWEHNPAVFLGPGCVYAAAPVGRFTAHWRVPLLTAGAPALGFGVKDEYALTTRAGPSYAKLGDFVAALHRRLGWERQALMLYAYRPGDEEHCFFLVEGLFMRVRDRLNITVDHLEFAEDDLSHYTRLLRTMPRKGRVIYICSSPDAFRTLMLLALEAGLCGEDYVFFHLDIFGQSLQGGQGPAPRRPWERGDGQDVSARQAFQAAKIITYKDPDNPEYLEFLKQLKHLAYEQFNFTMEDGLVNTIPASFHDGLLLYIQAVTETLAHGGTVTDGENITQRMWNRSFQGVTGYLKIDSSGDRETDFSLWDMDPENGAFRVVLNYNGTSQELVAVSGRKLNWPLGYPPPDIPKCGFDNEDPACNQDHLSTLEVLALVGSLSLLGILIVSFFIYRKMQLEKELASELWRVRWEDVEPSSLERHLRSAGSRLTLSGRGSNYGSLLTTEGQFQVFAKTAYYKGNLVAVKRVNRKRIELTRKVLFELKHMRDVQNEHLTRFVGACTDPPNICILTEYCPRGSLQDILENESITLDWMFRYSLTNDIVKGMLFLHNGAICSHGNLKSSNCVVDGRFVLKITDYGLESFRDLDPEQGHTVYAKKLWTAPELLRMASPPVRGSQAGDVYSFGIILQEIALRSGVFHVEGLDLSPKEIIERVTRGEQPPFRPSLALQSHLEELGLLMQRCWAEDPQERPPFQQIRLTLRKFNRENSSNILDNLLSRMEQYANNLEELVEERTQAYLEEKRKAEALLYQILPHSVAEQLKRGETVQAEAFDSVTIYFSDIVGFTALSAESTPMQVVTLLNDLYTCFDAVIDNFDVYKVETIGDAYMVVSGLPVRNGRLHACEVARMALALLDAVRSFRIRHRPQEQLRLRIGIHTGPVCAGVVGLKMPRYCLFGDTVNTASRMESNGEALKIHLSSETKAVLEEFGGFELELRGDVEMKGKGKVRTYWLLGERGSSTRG
# N-terminal Xaa-Pro-Lys N-methyltransferase 1 (Homo sapiens), sequence (Q9BV86 whole entry, looked up): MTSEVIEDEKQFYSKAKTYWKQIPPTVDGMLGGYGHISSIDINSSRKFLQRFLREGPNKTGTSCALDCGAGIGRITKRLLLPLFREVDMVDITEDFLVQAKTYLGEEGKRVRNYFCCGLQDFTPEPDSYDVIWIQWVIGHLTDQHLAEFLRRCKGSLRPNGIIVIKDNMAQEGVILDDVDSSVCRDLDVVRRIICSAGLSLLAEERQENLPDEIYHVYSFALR
# M-phase phosphoprotein 8 (Homo sapiens), sequence (Q99549 whole entry, looked up): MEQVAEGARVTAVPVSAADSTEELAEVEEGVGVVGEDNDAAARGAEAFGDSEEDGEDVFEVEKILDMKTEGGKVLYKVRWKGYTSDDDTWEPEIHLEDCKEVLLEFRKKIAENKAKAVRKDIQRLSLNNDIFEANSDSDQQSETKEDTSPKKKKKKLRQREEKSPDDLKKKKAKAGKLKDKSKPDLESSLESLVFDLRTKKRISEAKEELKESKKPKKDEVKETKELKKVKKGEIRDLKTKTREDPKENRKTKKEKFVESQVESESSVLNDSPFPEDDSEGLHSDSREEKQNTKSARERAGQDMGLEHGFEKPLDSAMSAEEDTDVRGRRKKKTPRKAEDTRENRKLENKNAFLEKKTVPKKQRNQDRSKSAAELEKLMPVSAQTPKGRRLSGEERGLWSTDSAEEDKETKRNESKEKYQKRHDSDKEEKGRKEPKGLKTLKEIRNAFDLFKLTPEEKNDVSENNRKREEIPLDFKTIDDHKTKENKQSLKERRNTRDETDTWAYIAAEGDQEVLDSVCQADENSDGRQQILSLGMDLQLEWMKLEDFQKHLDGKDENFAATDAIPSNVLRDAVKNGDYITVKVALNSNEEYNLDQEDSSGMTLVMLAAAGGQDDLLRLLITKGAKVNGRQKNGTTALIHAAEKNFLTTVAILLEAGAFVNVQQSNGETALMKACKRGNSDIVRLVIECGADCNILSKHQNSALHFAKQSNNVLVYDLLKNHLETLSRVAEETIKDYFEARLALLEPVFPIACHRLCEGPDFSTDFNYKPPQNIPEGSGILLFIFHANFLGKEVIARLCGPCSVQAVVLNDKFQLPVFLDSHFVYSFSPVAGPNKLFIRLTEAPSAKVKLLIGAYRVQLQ
# Furin (Homo sapiens), sequence (P09958 whole entry, looked up): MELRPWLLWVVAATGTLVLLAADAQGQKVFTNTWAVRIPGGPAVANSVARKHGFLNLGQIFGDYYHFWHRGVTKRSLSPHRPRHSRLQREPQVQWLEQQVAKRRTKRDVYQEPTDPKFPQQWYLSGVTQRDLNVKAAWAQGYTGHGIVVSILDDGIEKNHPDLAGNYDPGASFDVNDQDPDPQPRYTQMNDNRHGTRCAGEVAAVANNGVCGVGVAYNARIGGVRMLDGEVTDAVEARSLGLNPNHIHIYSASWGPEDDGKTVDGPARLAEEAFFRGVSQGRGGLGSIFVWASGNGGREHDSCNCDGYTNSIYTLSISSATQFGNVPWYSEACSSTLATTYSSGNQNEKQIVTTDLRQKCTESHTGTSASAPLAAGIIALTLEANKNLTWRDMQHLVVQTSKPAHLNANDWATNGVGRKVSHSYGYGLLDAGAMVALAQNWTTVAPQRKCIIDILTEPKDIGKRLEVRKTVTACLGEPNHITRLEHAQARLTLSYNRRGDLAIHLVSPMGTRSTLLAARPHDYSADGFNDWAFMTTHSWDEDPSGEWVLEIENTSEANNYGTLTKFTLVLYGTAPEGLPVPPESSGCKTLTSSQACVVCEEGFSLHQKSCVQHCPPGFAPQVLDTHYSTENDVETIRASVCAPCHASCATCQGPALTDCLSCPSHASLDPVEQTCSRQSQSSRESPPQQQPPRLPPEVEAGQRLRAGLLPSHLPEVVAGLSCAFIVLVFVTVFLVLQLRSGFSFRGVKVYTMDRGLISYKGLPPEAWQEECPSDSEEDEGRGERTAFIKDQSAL
# Methanococcus maripaludis chaperonin (MmCpn), sequence (Q6LX38 1-543): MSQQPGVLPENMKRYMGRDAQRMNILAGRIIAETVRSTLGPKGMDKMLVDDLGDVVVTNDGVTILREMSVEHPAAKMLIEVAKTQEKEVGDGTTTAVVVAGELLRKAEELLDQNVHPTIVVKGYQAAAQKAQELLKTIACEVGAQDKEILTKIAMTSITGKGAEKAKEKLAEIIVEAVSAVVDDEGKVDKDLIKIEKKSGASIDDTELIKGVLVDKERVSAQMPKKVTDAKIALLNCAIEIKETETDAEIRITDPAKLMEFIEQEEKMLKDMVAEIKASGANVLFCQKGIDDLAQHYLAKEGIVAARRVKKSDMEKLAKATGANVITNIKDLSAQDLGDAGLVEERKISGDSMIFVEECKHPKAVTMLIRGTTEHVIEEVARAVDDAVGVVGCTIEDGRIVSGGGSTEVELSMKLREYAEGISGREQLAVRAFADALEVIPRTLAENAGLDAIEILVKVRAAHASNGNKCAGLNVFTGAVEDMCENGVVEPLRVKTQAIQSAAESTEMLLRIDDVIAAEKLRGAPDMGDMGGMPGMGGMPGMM
compound,measurement,setting,value
Cc1ccc(C=CC2=C[C@]3(C)C[C@]2(C)[C@H](c2ccc(C)cc2)CC3=O)cc1,Potency,[1],inactive
same,Potency,[2],inactive
O=C(OCc1cc(=O)n2c3c(sc2n1)CCCC3)c1cccc(NC(=O)c2ccccc2F)c1,Potency,Furin (Homo sapiens),59.1 µM (active)
COC(=O)N1C2CC(=O)O[C@H]3c4cc5c(cc4[C@]1(C)[C@@]3(Br)c1ccccc12)OCO5,Potency,[1],1.51 µM (active)
same,Potency,[2],inactive
COc1cc2c(cc1OC)[C@@H]1O[C@](c3ccsc3)(C2)OC2=C1C(=O)CC(C)(C)C2,Potency,[1],inactive
same,Potency,[2],inactive
CC1=C[C@@H](COCc2ccccc2)O[C@@]2(C1)C(=O)N(Cc1ccccc1C(F)(F)F)c1ccccc12,Potency,[1],inactive
same,Potency,[2],inactive
N.N.N.N.N.N.N.N.N.N.N.N.N.N.O.O.[Cl-].[Cl-].[Cl-].[Cl-].[Cl-].[Cl-].[Ru+4].[Ru+5].[Ru+5],Potency,[3],44.7 µM (active)
C/C=C/CC(C)C(O)C1C(=O)NC(CC)C(=O)N(C)CC(=O)N(C)C(CC(C)C)C(=O)NC(C(C)C)C(=O)N(C)C(CC(C)C)C(=O)NC(C)C(=O)NC(C)C(=O)N(C)C(CC(C)C)C(=O)N(C)C(CC(C)C)C(=O)N(C)C(C(C)C)C(=O)N1C (configuration not stated),outcome,[4],inactive
same,Potency,[5],inactive
same,Potency,[6],inactive
same,outcome,[7],inactive
same,outcome,[8],inactive
same,outcome,[9],inactive
same,outcome,[10],inactive
same,Potency,[3],inactive
same,Potency,[11],inactive
same,Potency,[12],inactive
same,Potency,[13],inactive
same,outcome,[14],inactive
same,outcome,[15],inactive
same,Potency,[16],inactive
same,Potency,Papain (Carica papaya),inactive
same,Potency,[17],7.84 µM (active)
same,Potency,[18],inactive
same,Potency,[19],inactive
same,Potency,[20],inactive
same,Potency,[21],inactive
CC1=CC[C@@H](COc2ccccc2)O[C@@]2(C1)C(=O)N(Cc1ccc(Br)cc1)c1ccccc12,Potency,[1],inactive
same,Potency,[2],inactive
